Bioassay records: PubChem, National Center for Advancing Translational Sciences (NCATS)
MARV entry inh – inhibitors of Marburg virus binding or cell entry | Marburg virus pseudotyped entry inhibition, cell reporter | Potency, µM (highest dose often 37.8 µM), for inactives: top-dose activity change, negative = inhibition, hits mostly inhibitors | 300,000 compounds, 1.8% hits | AID 540276; calls by dose curve; tested in HEK293 cells; further: potency means the concentration at half of the fitted maximal effect; on the % scale 0 is the no-effect control and ±100 the full control effect
Shiga toxin inh – inhibitors of Shiga toxin in Vero cells; inhibition, % at 38.7 µM; Vero cells, Shiga toxin protein synthesis inhibition reporter; 290,000 compounds, 9.2% hits; in the data active means inhibition mostly above about 28%, no sharp cut-off; inactive means mostly below about 43%; further: 0% is about no effect
CHX counter – counter-screen hit for Shiga toxin inhibitors, cycloheximide. cell reporter, cycloheximide protein synthesis inhibition counterscreen. 300,000 compounds, 12% hits. AID 2314. max response, %; in the data active means max response mostly above about 13%, no sharp cut-off; inactive means mostly below about 14%; further: read at 38.3 µM for the half of the compounds with a filed dose; 0% is about no effect
Pf growth 96h – P. falciparum growth inhibition at 96 hours; P. falciparum luciferase reporter growth, 96 h; Potency, µM (highest dose often 28.7 µM), for inactives: at the top dose activity change, negative = inhibition, hits mostly inhibitors; 320,000 compounds, 6.9% hits; further: potency means the concentration at half of the fitted maximal effect; on the % scale 0 is the no-effect control and ±100 the full control effect
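Infected RBCs, 2% Hct / 0.05% parasitemia final; luciferase-reporter P. falciparum; cpd 96 h, 37 C, 5% CO2; luciferase detection reagent; luminescence.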
Lassa entry inh – inhibitors of Lassa virus binding or cell entry. Potency, µM (series often up to 37.9 µM), for inactives: at the top dose activity change, negative = inhibition, actives largely listed as inhibitors. AID 540256. 300,000 compounds, 1.2% hits. Lassa virus pseudotype entry inhibition, cell reporter; calls by dose curve; tested in HEK293 cells; further: potency means the concentration at half of the fitted maximal effect; on the % scale 0 is the no-effect control and ±100 the full control effect; nearly all actives have a fitted effect of over 50% in size
Pf growth 48h – P. falciparum growth inhibition at 48 hours (one generation). 310,000 compounds, 5.9% hits. P. falciparum luciferase growth in erythrocytes, 48 h. Potency, µM (titrated, usually from 28.7 µM), inactives show at the top dose activity change, negative = inhibition, actives largely listed as inhibitors; further: potency means the concentration at half of the fitted maximal effect; on the % scale 0 is the no-effect control and ±100 the full control effect
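Cell-based growth assay: transgenic P. falciparum expressing firefly luciferase, cultured in red cells within RPMI 1640 containing 0.5% w/v Albumax, 24 mM bicarbonate and gentamycin. A drop in luciferase activity indicates inhibition.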
An asterisk follows results filed as active; [ ] = another dose, or the depositor's remark. This is a sample that favours compounds with a hit; in the whole collection about 19% have one here. Unless noted, the call rests on the fitted dose curve; in most records, active means well fitted inhibition curve with a large enough effect; inconclusive means small, poorly fitted or top-dose-only effect, or another doubt; inactive means no such curve, though single readings can be large or run the other way.

COCCNC(=O)CCc1nnc(C2(c3ccc(Cl)cc3)CCC2)o1 was read as Shiga toxin inh 13, CHX counter 7, Pf growth 96h inconclusive and Pf growth 48h 12%.
Screening O=C(CCSc1ccc(Cl)cc1)N1CCCCCC1 returned MARV entry inh 6%, Shiga toxin inh 61*, CHX counter 21*, Pf growth 96h 1µM*, Lassa entry inh inconclusive and Pf growth 48h 143%.
COc1ccc(Cc2noc(CN3CCCC(OCc4ccccn4)C3)n2)cc1OC (configuration not stated) was read as MARV entry inh 2%[46.1 µM], Shiga toxin inh -8, CHX counter 0, Pf growth 96h 13µM*, Lassa entry inh inconclusive and Pf growth 48h inconclusive.
CCN1CCN(C(CC(C)C)c2nnnn2CS(=O)(=O)c2ccc(C)cc2)CC1 (configuration not stated) was read as MARV entry inh inconclusive, Shiga toxin inh 1, CHX counter -4, Pf growth 96h inconclusive, Lassa entry inh -22% and Pf growth 48h inconclusive.
`CSc1ncccc1C(=O)Nc1cccc(S(=O)(=O)N2CCCCC2)c1` gave Pf growth 96h 10µM* and Pf growth 48h 12µM*.
`Cc1ccc(C=Nc2ccccc2C#N)s1` gave MARV entry inh 1%, Shiga toxin inh 12, CHX counter -3, Pf growth 96h -2%, Lassa entry inh 3% and Pf growth 48h 7%.
Cc1ccc(N/C=C/C(=O)c2cccs2)cc1C was read as MARV entry inh inconclusive, Shiga toxin inh 32, CHX counter 31*, Pf growth 96h 31%, Lassa entry inh 10µM* and Pf growth 48h 267%.
`O=C1NCCCC1C(=O)N/N=C/c1ccc(Cl)cc1` (configuration not stated) gave MARV entry inh 16%, Shiga toxin inh 14, CHX counter 10, Pf growth 96h 39%, Lassa entry inh inconclusive and Pf growth 48h 25%.
Cc1cc(N2CCN(C)CC2)nc2ccc(NC(=O)c3ccc(Br)o3)cc12 was read as MARV entry inh -32%, Shiga toxin inh 101*, CHX counter 26*, Pf growth 96h 43%, Lassa entry inh 11% and Pf growth 48h 1.7µM*.
Screening Cc1ccc(/C=C2\SC(N3CCN(C(c4ccccc4)c4ccccc4)CC3)=NC2=O)o1 returned MARV entry inh inconclusive, Shiga toxin inh -10, CHX counter 4, Pf growth 96h 1.7µM*, Lassa entry inh inconclusive and Pf growth 48h 5.9µM*.
For CCN(CC)C(=O)COC(=O)C1CCN(S(=O)(=O)c2ccc3c(c2)OCCO3)CC1 the results were Pf growth 96h 6% and Pf growth 48h -9%.
Screening COc1ccc(/C=C/C(=O)N[C@@H](C)C(=O)O)cc1 returned MARV entry inh -28%, Shiga toxin inh 6, CHX counter -5, Pf growth 96h 7%, Lassa entry inh 3% and Pf growth 48h -2%.
For O=S1(=O)NC(=NCC(c2ccco2)N2CCCCC2)c2ccccc21 (configuration not stated) the results were Shiga toxin inh 4, CHX counter -1, Pf growth 96h 13µM* and Pf growth 48h inconclusive.
Screening C=C(C)COc1ccc(-c2[nH]ncc2-c2ccccc2)c(O)c1 returned MARV entry inh inconclusive, Shiga toxin inh 13, CHX counter -1, Pf growth 96h inconclusive, Lassa entry inh 8.9µM* and Pf growth 48h 10µM*.
Screening CCOc1ccc(N(C(=O)c2ccccc2Cl)C2=NC(C)(C)CS2)cc1 returned MARV entry inh inconclusive, Shiga toxin inh 66*, CHX counter 28*, Pf growth 96h inconclusive, Lassa entry inh 0% and Pf growth 48h -30%.
For CCSc1ncc(/C=N/Nc2ccc([N+](=O)[O-])cc2)n1C the results were MARV entry inh inconclusive, Shiga toxin inh 55*, CHX counter 25*, Pf growth 96h inconclusive, Lassa entry inh inconclusive and Pf growth 48h 53%.
COc1ccc(C(=O)OCc2nnc(-c3ccccc3)o2)cc1S(=O)(=O)N1CCOCC1 was read as MARV entry inh inconclusive, Pf growth 96h 7%, Lassa entry inh 12% and Pf growth 48h 16%.
For Cc1ccc(NC(=O)c2ccc3nc[nH]c3c2)c(O)c1 the results were MARV entry inh inconclusive, Shiga toxin inh 74*, CHX counter 33*, Pf growth 96h 282%, Lassa entry inh 19% and Pf growth 48h 282%.
Screening COC(=O)N1C(=O)[C@@](Cc2ccccc2)(c2ccccc2)N1C(=O)OC returned Shiga toxin inh 9, CHX counter 12*, Pf growth 96h inconclusive and Pf growth 48h -7%.
COC(=O)c1ccc(COc2cccc(OC)c2)o1 was read as MARV entry inh 14%, Shiga toxin inh 58*, CHX counter 22*, Lassa entry inh 4% and Pf growth 48h 43%.
Cc1nn(C)cc1S(=O)(=O)Nc1ccc(F)c(F)c1 was read as MARV entry inh 5%[46.1 µM], Shiga toxin inh -18, CHX counter -2, Pf growth 96h -14%, Lassa entry inh 8%[46.1 µM] and Pf growth 48h -26%.
For CSc1cccc(NC(=O)c2cnccn2)c1 the results were MARV entry inh inconclusive, Shiga toxin inh 39, CHX counter 31*, Lassa entry inh -17% and Pf growth 48h 127%.
`CCOC(=O)C1(CCc2ccccc2)CCN(C(=O)CCn2cncn2)CC1` gave MARV entry inh inconclusive, Shiga toxin inh 63*, CHX counter 32*, Pf growth 96h inconclusive, Lassa entry inh -6%[46.1 µM] and Pf growth 48h -3%.
For Cc1cccc(C)c1NC(=O)CN(C)C(=O)c1ccc(-c2cccc(C(F)(F)F)c2)o1 the results were MARV entry inh inconclusive, Pf growth 96h inconclusive, Lassa entry inh 5.6µM* and Pf growth 48h 12µM*.
`CC(=O)Nc1ccc2c(c1)OCCOCCOc1cc(NC(C)=O)ccc1OCCOCCOCCO2` gave MARV entry inh -2%, Shiga toxin inh -13, CHX counter -2, Pf growth 96h 41% and Pf growth 48h inconclusive.
For CCOC(=O)CN(C(=O)CSc1nnc(-c2cccc(OC)c2)o1)c1ccc(F)cc1 the results were MARV entry inh 7%, Shiga toxin inh 32, CHX counter 15*, Pf growth 96h inconclusive, Lassa entry inh inconclusive and Pf growth 48h inconclusive.
CSc1cccc(NC(C)=O)c1 was read as MARV entry inh 15%, Shiga toxin inh 6, CHX counter -1, Pf growth 96h 13%, Lassa entry inh 1% and Pf growth 48h 2%.
CNC(=O)c1c(NC(=O)c2ccc3ncsc3c2)sc(C)c1C was read as MARV entry inh 3%, Pf growth 96h 2%, Lassa entry inh 10% and Pf growth 48h inconclusive.
Screening CC[n+]1c(-c2ccccc2)csc1Nc1c(C)n(C)n(-c2ccccc2)c1=O returned Shiga toxin inh -10, CHX counter -1, Pf growth 96h 11% and Pf growth 48h -9%.
